Data reported in PubChem BioAssay AID1159580 (chemical genetic matrix, 2015).
Hit rate of the full screen: of about 5,500 compounds, about 2,000 (36%) were called active. Inconclusive results (about 18%) are left out. Rule as the data show it: active = normalized growth mostly below about 0.91 (no sharp cut-off); inconclusive = no clear call, values can overlap the other calls; inactive = mostly above about 0.92. This is one part of the list.

Experiment: chemical genetic growth profiling, strain panel (AID 1159580);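 also: tested at 20 µM; growth read once vehicle control cultures reached saturation at 30 °C; 1 = growth at the plate median or of vehicle wells; lower values mean less growth of the strain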
Conditions: growth OD

Measured: normalized growth

NC(=O)N/N=C\c1ccc([N+](=O)[O-])o1
inactive: S. cerevisiae deletion strains, locus YJR066W, strain TOR1, hits give low values 0.911 | S. cerevisiae deletion strains, locus YKL009W, strain mrt4, hits give low values 0.979 | S. cerevisiae deletion strains, locus YKL068W, hits give low values 0.994 | S. cerevisiae deletion strains, locus YKL085W, strain MDH1 (second series), hits give low values 0.987 | S. cerevisiae deletion strains, locus YKL085W, strain MDH1, hits give low values 0.987 | S. cerevisiae deletion strains, locus YKL160W, strain elf1, hits give low values 0.983 | S. cerevisiae deletion strains, locus YKL190W, strain CNB1, hits give low values 1.02 | S. cerevisiae deletion strains, locus YKR001C, strain vps1, hits give low values 0.95 | S. cerevisiae deletion strains, locus YKR026C, strain gcn3, hits give low values 1 | S. cerevisiae deletion strains, locus YKR091W, strain srl3, hits give low values 0.991 | S. cerevisiae deletion strains, locus YLL001W, strain dnm1, hits give low values 0.995 | S. cerevisiae deletion strains, locus YLL026W, hits give low values 0.999 | S. cerevisiae deletion strains, locus YLL041C, strain sdh2, hits give low values 0.995 | S. cerevisiae deletion strains, locus YLR027C, strain aat2, hits give low values 1 | S. cerevisiae deletion strains, locus YLR039C, strain RIC1, hits give low values 1.03 | S. cerevisiae deletion strains, locus YLR058C, strain SHM2, hits give low values 0.994 | S. cerevisiae deletion strains, locus YLR102C, strain apc9, hits give low values 0.984 | S. cerevisiae deletion strains, locus YLR113W, strain HOG1, hits give low values 1 | S. cerevisiae deletion strains, locus YLR221C, strain rsa3, hits give low values 0.975 | S. cerevisiae deletion strains, locus YLR258W, strain gsy2, hits give low values 0.998 | S. cerevisiae deletion strains, locus YLR262C, strain YPT6 (second series), hits give low values 1.01 | S. cerevisiae deletion strains, locus YLR262C, strain YPT6, hits give low values 1.03 | S. cerevisiae deletion strains, locus YLR268W, strain sec22, hits give low values 0.969 | S. cerevisiae deletion strains, locus YLR320W, strain mms22, hits give low values 0.98 | S. cerevisiae deletion strains, locus YLR330W, strain CHS5, hits give low values 0.998 | S. cerevisiae deletion strains, locus YLR342W, strain FKS1 (second series), hits give low values 1.03 | S. cerevisiae deletion strains, locus YLR342W, strain FKS1, hits give low values 1 | S. cerevisiae deletion strains, locus YLR357W, strain rsc2, hits give low values 0.97 | S. cerevisiae deletion strains, locus YLR370C, strain arc18, hits give low values 0.997 | S. cerevisiae deletion strains, locus YLR371W, strain rom2, hits give low values 0.986 | S. cerevisiae deletion strains, locus YLR384C, strain iki3, hits give low values 1.01 | S. cerevisiae deletion strains, locus YLR418C, strain cdc73, hits give low values 0.904 | S. cerevisiae deletion strains, locus YML016C, strain PPZ1, hits give low values 1 | S. cerevisiae deletion strains, locus YML032C, strain rad52, hits give low values 0.938 | S. cerevisiae deletion strains, locus YML120C, strain ndi1, hits give low values 1.02 | S. cerevisiae deletion strains, locus YML124C, strain tub3, hits give low values 0.993 | S. cerevisiae deletion strains, locus YMR058W, strain fet3, hits give low values 0.961 | S. cerevisiae deletion strains, locus YMR078C, strain ctf18, hits give low values 0.994 | S. cerevisiae deletion strains, locus YMR125W, strain sto1, hits give low values 0.993 | S. cerevisiae deletion strains, locus YMR129W, hits give low values 1 | S. cerevisiae deletion strains, locus YMR205C, strain PFK2, hits give low values 1.02 | S. cerevisiae deletion strains, locus YMR223W, strain ubp8, hits give low values 0.97 | S. cerevisiae deletion strains, locus YMR231W, strain pep5, hits give low values 0.993 | S. cerevisiae deletion strains, locus YMR307W, strain GAS1, hits give low values 1.01 | S. cerevisiae deletion strains, locus YNL067W, strain RPL9B, hits give low values 1.01 | S. cerevisiae deletion strains, locus YNL071W, strain lat1, hits give low values 0.99 | S. cerevisiae deletion strains, locus YNL128W, strain TEP1, hits give low values 1.03 | S. cerevisiae deletion strains, locus YNL153C, strain GIM3, hits give low values 1.01 | S. cerevisiae deletion strains, locus YNL183C, strain NPR1, hits give low values 0.919 | S. cerevisiae deletion strains, locus YNL209W, strain ssb2, hits give low values 0.994 | S. cerevisiae deletion strains, locus YNL233W, strain BNI4, hits give low values 0.998 | S. cerevisiae deletion strains, locus YNL248C, strain rpa49, hits give low values 0.967 | S. cerevisiae deletion strains, locus YNL250W, strain rad50, hits give low values 0.97 | S. cerevisiae deletion strains, locus YNL271C, strain bni1, hits give low values 0.999 | S. cerevisiae deletion strains, locus YNL298W, strain CLA4, hits give low values 0.986 | S. cerevisiae deletion strains, locus YNL307C, strain MCK1, hits give low values 0.995 | S. cerevisiae deletion strains, locus YNL322C, strain KRE1 (second series), hits give low values 0.997 | S. cerevisiae deletion strains, locus YNR049C, strain mso1, hits give low values 0.995 | S. cerevisiae deletion strains, locus YNR052C, strain pop2, hits give low values 0.989 | S. cerevisiae deletion strains, locus YOL006C, strain TOP1, hits give low values 1.06 | S. cerevisiae deletion strains, locus YOL012C, strain htz1 0.96 | S. cerevisiae deletion strains, locus YOL147C, strain pex11, hits give low values 0.988 | S. cerevisiae deletion strains, locus YOR001W, strain rrp6, hits give low values 1.01 | S. cerevisiae deletion strains, locus YOR061W, strain CKA2, hits give low values 0.994 | S. cerevisiae deletion strains, locus YOR069W, strain VPS5, hits give low values 1 | S. cerevisiae deletion strains, locus YOR070C, strain gyp1, hits give low values 0.998 | S. cerevisiae deletion strains, locus YOR080W, strain dia2, hits give low values 1.01 | S. cerevisiae deletion strains, locus YOR083W, strain WHI5, hits give low values 0.963 | S. cerevisiae deletion strains, locus YOR106W, strain vam3, hits give low values 0.983 | S. cerevisiae deletion strains, locus YOR136W, strain idh2, hits give low values 0.984 | S. cerevisiae deletion strains, locus YOR144C, strain elg1, hits give low values 0.989 | S. cerevisiae deletion strains, locus YOR184W, strain ser1, hits give low values 0.989 | S. cerevisiae deletion strains, locus YOR231W, strain MKK1, hits give low values 0.95 | S. cerevisiae deletion strains, locus YOR265W, strain rbl2, hits give low values 0.996 | S. cerevisiae deletion strains, locus YOR270C, strain vph1, hits give low values 0.972 | S. cerevisiae deletion strains, locus YOR290C, strain snf2, hits give low values 0.986 | S. cerevisiae deletion strains, locus YOR316C, strain cot1, hits give low values 0.992 | S. cerevisiae deletion strains, locus YPL051W, strain arl3, hits give low values 0.966 | S. cerevisiae deletion strains, locus YPL078C, strain atp4, hits give low values 0.991 | S. cerevisiae deletion strains, locus YPL106C, strain sse1, hits give low values 0.956 | S. cerevisiae deletion strains, locus YPL240C, strain hsp82, hits give low values 1.01 | S. cerevisiae deletion strains, locus YPL241C, strain CIN2, hits give low values 1.01 | S. cerevisiae deletion strains, locus YPL256C, strain CLN2, hits give low values 0.982 | S. cerevisiae deletion strains, locus YPR119W, strain clb2, hits give low values 0.987 | S. cerevisiae deletion strains, locus YPR141C, strain kar3, hits give low values 0.993 | S. cerevisiae deletion strains, locus YPR163C, strain tif3, hits give low values 0.992 | S. cerevisiae deletion strains, locus YPR167C, strain met16, hits give low values 0.987 | S. cerevisiae deletion strains, strain wtn01, hits give low values 0.97 | S. cerevisiae strains, strain wild type, hits give low values 1.03
